Results on five compounds are retold here after article PMC11062922 (Nature Chemical Biology, 2023).

What all share (design): species or system human, MV4-11 + K-562 + COLO205 + SK-N-BE2 + OVCAR-8
The test system of assay [1] is ACVR1B. Particulars: read-out: apparent Kd, compound concentrations: 100 nM and 1000 nM (sheet 'Samples'), n = 1.
Assay [2] relates to CIT. To be noted: read-out: apparent Kd; compound concentrations: 100 nM and 1000 nM (sheet 'Samples'), CATDS: 0.11106465565946499; n = 1.
The subject of assay [3] is CSNK1D. Particulars: read-out: apparent Kd, compound concentrations: 100 nM and 1000 nM (sheet 'Samples'), n = 1.
Assay [4] concerns GRK6. To be noted: read-out: apparent Kd; compound concentrations: 100 nM and 1000 nM (sheet 'Samples'), CATDS: 0.11057023586935499; n = 1.
The test system of assay [5] is MAPK14. To be noted: read-out: apparent Kd, compound concentrations: 100 nM and 1000 nM (sheet 'Samples'), n = 1.
In assay [6] the test system is MAPKAPK2. Particulars: read-out: apparent Kd, compound concentrations: 100 nM and 1000 nM (sheet 'Samples'), n = 1.
Assay [7] deals with PKN3. To be noted: read-out: apparent Kd; compound concentrations: 100 nM and 1000 nM (sheet 'Samples'), CATDS: 0.17855560727929401; n = 1.
Assay [8] has as its system NQO1. Particulars: read-out: apparent Kd; compound concentrations: 100 nM and 1000 nM (sheet 'Samples'), CATDS: 9.3669265888158104E-2; n = 1.
Assay [9] relates to PRKD2. Particulars: read-out: apparent Kd, compound concentrations: 100 nM and 1000 nM (sheet 'Samples'), n = 1.
The subject of assay [10] is PRKD3. To be noted: read-out: apparent Kd; compound concentrations: 100 nM and 1000 nM (sheet 'Samples'), CATDS: 9.3266966311560201E-2; n = 1.
Assay [11] deals with RIPK2. Particulars: read-out: apparent Kd, compound concentrations: 100 nM and 1000 nM (sheet 'Samples'), n = 1.
Assay [12] relates to TGFBR1. Particulars: read-out: apparent Kd, compound concentrations: 100 nM and 1000 nM (sheet 'Samples'), n = 1.
The test system of assay [13] is TGFBR2. To be noted: read-out: apparent Kd; compound concentrations: 100 nM and 1000 nM (sheet 'Samples'), CATDS: 0.106428788110752; n = 1.
For assay [14], the system named is CSNK1E. To be noted: read-out: apparent Kd, compound concentrations: 100 nM and 1000 nM (sheet 'Samples'), n = 1.
Assay [15] has as its system ACVR1. To be noted: read-out: apparent Kd; compound concentrations: 100 nM and 1000 nM (sheet 'Samples'), CATDS: 4.9335047128928999E-2; n = 1.
Assay [16] has as its system CSNK1A1. To be noted: read-out: apparent Kd; compound concentrations: 100 nM and 1000 nM (sheet 'Samples'), CATDS: 5.98915782601789E-2; n = 1.
Assay [17] deals with DDR1. To be noted: read-out: apparent Kd; compound concentrations: 100 nM and 1000 nM (sheet 'Samples'), CATDS: 4.72879881828875E-2; n = 1.
The test system of assay [18] is DDR2. Particulars: read-out: apparent Kd; compound concentrations: 100 nM and 1000 nM (sheet 'Samples'), CATDS: 3.7607039392505398E-2; n = 1.
In assay [19] the test system is GAK. To be noted: read-out: apparent Kd; compound concentrations: 100 nM and 1000 nM (sheet 'Samples'), CATDS: 4.4963876201462499E-2; n = 1.
The test system of assay [20] is MAPK10. To be noted: read-out: apparent Kd; compound concentrations: 100 nM and 1000 nM (sheet 'Samples'), CATDS: 4.8287227118758103E-2; n = 1.
Assay [21] deals with MAPK11. Particulars: read-out: apparent Kd; compound concentrations: 100 nM and 1000 nM (sheet 'Samples'), CATDS: 4.7431075480448899E-2; n = 1.
Assay [22] has as its system MAPK9. To be noted: read-out: apparent Kd; compound concentrations: 100 nM and 1000 nM (sheet 'Samples'), CATDS: 6.4628535375358898E-2; n = 1.
In assay [23] the test system is ADCK3. To be noted: read-out: apparent Kd; compound concentrations: 100 nM and 1000 nM (sheet 'Samples'), CATDS: 0.14880786658068901; n = 1.
For assay [24], the system named is AKT2. Particulars: read-out: apparent Kd; compound concentrations: 100 nM and 1000 nM (sheet 'Samples'), CATDS: 0.130692249594417; n = 1.
Assay [25] relates to PIK3CA. To be noted: read-out: apparent Kd; compound concentrations: 100 nM and 1000 nM (sheet 'Samples'), CATDS: 0.46102021867548298; n = 1.
In assay [26] the test system is PIM2. Particulars: read-out: apparent Kd; compound concentrations: 100 nM and 1000 nM (sheet 'Samples'), CATDS: 0.15422664553474699; n = 1.
Assay [27] relates to PRKAG2. To be noted: read-out: apparent Kd; compound concentrations: 100 nM and 1000 nM (sheet 'Samples'), CATDS: 0.141920033586769; n = 1.

Each structure is given as a SMILES string. Where two headings read alike, the source gives them in different places.

`CSc1cccc2c(-c3ccncn3)c(-c3ccc(F)cc3)nn12` [GW514786X]: the potency estimated from few doses is 801 nM in assay [1] (CATDS: 0.17509937322487801); 2190 nM in assay [2]; 1420 nM in [3] (CATDS: 0.131295791130774); 2220 nM in assay [4]; 863 nM in assay [5] (CATDS: 0.16800162105717001); 895 nM in assay [6] (CATDS: 0.164691534232419). For the same compound, the potency estimated from few doses in assay [7] is 774 nM.

As for `Nc1nc(-c2ccccn2)c(-c2ccc3ncccc3n2)s1` [GW693481X], the potency estimated from few doses in assay [1] (CATDS: 0.44423819438106199) is 18.9 nM; in [3] (CATDS: 0.10134290714946401), 1410 nM; in [8] it was 1850 nM; in assay [9] (CATDS: 9.0452620049035204E-2), 2110 nM; in assay [10] it was 1880 nM; in assay [11] (CATDS: 0.125372096454309), 727 nM. Further, the potency estimated from few doses in assay [12] (CATDS: 0.486387422395817) is 16 nM; in assay [13], 1200 nM.

For the compound `CN(C)CCCNc1nccc(-c2c(-c3ccc(F)cc3)nn3cc(C(F)(F)F)ccc23)n1.CS(=O)(=O)O` [GW618013A], the potency estimated from few doses was 849 nM in [1] (CATDS: 0.30191803443786602), 827 nM in assay [3] (CATDS: 0.30648491159914698), 2340 nM in [14] (CATDS: 0.19201098088976601) and 1370 nM in [5] (CATDS: 0.23713518302070899).

With `CN1CCN(CCCNc2nccc(-c3c(-c4ccc(F)cc4)nn4cc(C(N)=O)ccc34)n2)CC1` [GW622475X], the potency estimated from few doses in assay [1] (CATDS: 0.21340745676279499) is 16.5 nM; in [15], 488 nM; in assay [16] it was 252 nM; in assay [3] (CATDS: 0.221506901273927), 15.6 nM; in assay [14] (CATDS: 9.6112931202447002E-2), 72.3 nM; in [17] it was 576 nM. For the same compound, the potency estimated from few doses in assay [18] was 1900 nM; in [19], 712 nM; in assay [20], 530 nM; in assay [21], 569 nM; in assay [5] (CATDS: 0.132847798162957), 36.9 nM; in [22] it was 200 nM. The potency estimated from few doses in [6] (CATDS: 0.150637698751246) was 29.3 nM; in assay [9] (CATDS: 3.69212062314868E-2), 2180 nM; in assay [11] (CATDS: 5.3537616523073803E-2), 363 nM; in [12] (CATDS: 8.1591289102362505E-2), 107 nM.

In the case of `COc1ccc(-c2ccc3c(NC(=O)C4CC4)n[nH]c3n2)cc1` [SB-711237], the potency estimated from few doses in [1] (CATDS: 0.16866039240373501) is 1180 nM; in assay [23] it was 1590 nM; in assay [24] it was 2260 nM; in [25], 210 nM; in assay [26] it was 1450 nM; in assay [27], 1790 nM.
